Source: the supplement of paper PMC11732987, “Enantioselective OTUD7B fragment discovery through chemoproteomics screening and high-throughput optimisation” (Communications Chemistry, 2025)

Legend:
Experiment in all cases: log2 ratio of Biotin-Ahx-Ub-VS probe labelling (fragment/DMSO); higher = less target engagement (more negative = stronger competition), active = hit call of the paper (q ≤ 0.05, log2 ratio ≤ -1)
Settings in all cases: compound concentration: 200 uM; treatment time: 3 h
USP19 = target: T1, USP19 (UniProt O94966)
T1 sequence (whole entry): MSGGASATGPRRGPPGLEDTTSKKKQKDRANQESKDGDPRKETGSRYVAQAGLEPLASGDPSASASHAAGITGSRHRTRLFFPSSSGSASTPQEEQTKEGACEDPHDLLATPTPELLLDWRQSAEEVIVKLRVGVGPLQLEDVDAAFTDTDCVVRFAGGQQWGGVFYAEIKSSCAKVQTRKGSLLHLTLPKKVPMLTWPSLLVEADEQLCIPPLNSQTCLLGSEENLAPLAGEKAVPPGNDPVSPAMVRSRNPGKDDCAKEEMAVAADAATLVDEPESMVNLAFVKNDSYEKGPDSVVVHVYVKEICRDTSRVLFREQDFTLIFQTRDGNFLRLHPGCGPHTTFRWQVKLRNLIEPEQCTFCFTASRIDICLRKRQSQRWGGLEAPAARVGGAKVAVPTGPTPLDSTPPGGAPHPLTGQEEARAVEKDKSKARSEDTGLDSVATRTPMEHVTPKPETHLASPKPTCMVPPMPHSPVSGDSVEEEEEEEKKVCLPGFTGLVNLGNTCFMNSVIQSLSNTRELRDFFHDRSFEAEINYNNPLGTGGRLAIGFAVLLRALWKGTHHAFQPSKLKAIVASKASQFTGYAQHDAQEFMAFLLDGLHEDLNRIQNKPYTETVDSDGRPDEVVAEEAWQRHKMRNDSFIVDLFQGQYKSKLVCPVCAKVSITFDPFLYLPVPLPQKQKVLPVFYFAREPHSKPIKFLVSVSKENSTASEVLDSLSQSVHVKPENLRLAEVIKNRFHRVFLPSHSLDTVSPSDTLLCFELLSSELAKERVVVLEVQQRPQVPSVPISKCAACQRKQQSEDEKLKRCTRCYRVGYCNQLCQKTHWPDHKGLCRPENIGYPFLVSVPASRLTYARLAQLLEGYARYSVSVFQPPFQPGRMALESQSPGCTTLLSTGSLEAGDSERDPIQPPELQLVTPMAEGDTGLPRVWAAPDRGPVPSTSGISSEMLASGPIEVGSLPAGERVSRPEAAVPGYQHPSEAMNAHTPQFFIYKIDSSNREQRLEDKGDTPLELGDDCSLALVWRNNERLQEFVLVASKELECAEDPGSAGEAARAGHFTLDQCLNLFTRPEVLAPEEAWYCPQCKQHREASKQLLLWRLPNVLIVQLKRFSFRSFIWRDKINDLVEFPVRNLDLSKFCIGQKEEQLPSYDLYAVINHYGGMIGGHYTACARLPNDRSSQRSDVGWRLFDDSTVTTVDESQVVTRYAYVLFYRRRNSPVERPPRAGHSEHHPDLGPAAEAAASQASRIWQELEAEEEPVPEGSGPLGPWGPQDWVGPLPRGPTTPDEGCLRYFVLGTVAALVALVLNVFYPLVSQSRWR
Method in brief: (§1)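 Labelled DUBs from HEK293T lysate were NeutrAvidin-enriched, digested with LysC and trypsin, and run by diaPASEF LC-MS/MS. Before that, each 495 µg sample in Tris/CHAPS/IGEPAL buffer with protease inhibitors was treated in triplicate with fragment at 200 µM or vehicle for 3 h, then with Biotin-Ahx-Ub-VS at 0.5 µM final for 1 h. Values are average log2 ratios of fragment over vehicle by unpaired t-test, based on global-median-normalised Spectronaut label-free quantities from proteins with ≥2 unique peptides.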

USP24 = USP24 (UniProt Q9UPU5)
USP24, sequence (Q9UPU5 whole entry): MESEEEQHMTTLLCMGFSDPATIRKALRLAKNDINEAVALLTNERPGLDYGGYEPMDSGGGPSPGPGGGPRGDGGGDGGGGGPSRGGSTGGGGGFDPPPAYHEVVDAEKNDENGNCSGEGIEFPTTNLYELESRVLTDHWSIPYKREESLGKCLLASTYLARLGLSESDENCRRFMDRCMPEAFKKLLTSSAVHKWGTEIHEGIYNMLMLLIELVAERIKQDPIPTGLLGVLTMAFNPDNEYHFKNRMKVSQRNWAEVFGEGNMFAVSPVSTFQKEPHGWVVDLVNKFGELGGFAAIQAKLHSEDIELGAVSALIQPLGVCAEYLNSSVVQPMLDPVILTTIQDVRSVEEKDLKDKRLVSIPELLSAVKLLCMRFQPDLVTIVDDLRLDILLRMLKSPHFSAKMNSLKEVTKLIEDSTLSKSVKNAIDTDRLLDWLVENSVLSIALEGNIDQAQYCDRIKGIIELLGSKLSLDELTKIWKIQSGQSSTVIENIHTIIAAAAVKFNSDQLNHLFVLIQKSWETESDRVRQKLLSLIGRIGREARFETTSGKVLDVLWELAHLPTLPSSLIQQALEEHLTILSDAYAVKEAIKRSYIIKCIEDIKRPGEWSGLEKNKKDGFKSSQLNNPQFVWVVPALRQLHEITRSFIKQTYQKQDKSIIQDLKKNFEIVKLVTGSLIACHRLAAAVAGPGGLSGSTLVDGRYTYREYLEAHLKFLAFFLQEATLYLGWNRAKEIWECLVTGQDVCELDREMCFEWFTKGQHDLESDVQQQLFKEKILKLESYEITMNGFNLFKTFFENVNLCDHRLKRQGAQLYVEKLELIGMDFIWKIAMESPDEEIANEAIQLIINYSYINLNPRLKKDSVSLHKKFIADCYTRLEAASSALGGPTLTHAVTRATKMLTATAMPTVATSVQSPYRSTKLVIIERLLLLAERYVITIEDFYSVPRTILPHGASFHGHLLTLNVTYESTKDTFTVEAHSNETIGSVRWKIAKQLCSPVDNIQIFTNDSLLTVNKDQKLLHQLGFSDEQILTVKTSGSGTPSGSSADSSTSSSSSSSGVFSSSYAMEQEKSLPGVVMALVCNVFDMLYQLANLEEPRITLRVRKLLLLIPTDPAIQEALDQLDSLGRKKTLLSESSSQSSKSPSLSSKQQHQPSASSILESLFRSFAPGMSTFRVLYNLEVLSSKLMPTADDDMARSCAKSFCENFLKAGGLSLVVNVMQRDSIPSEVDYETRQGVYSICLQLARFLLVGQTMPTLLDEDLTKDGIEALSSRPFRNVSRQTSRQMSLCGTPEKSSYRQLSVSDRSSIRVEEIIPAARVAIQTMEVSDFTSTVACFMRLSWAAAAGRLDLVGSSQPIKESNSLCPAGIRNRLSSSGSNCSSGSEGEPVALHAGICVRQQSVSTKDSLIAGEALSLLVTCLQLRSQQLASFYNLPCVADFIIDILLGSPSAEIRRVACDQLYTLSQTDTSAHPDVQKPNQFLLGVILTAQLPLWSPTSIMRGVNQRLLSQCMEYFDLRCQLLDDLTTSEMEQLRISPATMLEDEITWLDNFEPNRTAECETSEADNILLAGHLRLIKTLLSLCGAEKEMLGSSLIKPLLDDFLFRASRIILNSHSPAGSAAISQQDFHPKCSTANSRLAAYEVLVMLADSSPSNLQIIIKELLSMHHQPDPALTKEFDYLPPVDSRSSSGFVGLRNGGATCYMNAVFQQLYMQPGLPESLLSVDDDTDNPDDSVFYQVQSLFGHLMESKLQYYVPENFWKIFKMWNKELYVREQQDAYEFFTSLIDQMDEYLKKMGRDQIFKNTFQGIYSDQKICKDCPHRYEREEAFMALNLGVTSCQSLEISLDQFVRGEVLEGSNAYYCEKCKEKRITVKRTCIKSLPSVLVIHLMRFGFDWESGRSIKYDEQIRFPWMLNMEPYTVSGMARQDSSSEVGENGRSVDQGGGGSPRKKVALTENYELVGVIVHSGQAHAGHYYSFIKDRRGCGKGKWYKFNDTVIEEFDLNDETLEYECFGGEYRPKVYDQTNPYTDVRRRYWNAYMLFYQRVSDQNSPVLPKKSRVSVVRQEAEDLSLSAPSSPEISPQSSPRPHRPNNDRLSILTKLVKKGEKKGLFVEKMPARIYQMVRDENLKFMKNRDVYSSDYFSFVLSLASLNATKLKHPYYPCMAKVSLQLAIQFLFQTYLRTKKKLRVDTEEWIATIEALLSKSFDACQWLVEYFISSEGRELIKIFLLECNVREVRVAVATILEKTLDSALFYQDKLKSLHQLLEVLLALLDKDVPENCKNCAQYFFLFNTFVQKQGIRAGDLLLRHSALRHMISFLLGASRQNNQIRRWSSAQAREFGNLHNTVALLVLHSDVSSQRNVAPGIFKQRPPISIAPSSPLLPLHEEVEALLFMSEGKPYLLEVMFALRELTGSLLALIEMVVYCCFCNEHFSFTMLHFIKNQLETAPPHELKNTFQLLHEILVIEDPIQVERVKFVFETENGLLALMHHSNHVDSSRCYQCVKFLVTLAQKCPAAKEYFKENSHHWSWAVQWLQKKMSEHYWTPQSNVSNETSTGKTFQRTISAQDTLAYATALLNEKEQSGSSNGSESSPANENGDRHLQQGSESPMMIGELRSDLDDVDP
Method in brief: as §1

USP25 = target: T2, USP25 (UniProt Q9UHP3)
T2 sequence (whole entry): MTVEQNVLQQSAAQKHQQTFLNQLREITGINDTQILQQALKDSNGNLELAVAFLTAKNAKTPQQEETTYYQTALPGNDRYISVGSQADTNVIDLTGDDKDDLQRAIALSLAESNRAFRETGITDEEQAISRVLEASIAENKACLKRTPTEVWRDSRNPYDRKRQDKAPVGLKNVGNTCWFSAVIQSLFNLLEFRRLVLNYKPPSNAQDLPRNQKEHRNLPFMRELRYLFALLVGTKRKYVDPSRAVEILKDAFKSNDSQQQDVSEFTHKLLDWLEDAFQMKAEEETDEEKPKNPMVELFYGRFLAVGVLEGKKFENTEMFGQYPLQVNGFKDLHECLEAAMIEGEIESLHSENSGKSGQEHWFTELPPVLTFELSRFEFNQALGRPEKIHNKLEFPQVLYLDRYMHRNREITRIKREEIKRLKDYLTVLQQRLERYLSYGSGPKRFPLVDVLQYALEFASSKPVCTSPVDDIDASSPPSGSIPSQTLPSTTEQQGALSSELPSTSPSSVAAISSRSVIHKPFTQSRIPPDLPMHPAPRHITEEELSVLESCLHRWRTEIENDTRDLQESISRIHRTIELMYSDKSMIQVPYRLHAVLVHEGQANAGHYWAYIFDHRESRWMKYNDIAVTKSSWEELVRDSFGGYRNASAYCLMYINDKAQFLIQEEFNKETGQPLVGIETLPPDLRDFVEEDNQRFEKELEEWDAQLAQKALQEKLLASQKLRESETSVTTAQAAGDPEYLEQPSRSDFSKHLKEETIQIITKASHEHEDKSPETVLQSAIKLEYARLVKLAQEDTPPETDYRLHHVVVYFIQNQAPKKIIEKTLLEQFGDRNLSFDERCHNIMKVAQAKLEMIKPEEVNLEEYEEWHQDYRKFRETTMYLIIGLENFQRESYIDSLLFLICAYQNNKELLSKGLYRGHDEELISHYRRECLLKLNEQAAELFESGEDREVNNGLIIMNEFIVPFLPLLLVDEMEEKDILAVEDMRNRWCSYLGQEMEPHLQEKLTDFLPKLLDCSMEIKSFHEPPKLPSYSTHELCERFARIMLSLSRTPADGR
Method in brief: as §1

USP28 = target: T3, USP28 (UniProt Q96RU2)
T3 sequence (whole entry): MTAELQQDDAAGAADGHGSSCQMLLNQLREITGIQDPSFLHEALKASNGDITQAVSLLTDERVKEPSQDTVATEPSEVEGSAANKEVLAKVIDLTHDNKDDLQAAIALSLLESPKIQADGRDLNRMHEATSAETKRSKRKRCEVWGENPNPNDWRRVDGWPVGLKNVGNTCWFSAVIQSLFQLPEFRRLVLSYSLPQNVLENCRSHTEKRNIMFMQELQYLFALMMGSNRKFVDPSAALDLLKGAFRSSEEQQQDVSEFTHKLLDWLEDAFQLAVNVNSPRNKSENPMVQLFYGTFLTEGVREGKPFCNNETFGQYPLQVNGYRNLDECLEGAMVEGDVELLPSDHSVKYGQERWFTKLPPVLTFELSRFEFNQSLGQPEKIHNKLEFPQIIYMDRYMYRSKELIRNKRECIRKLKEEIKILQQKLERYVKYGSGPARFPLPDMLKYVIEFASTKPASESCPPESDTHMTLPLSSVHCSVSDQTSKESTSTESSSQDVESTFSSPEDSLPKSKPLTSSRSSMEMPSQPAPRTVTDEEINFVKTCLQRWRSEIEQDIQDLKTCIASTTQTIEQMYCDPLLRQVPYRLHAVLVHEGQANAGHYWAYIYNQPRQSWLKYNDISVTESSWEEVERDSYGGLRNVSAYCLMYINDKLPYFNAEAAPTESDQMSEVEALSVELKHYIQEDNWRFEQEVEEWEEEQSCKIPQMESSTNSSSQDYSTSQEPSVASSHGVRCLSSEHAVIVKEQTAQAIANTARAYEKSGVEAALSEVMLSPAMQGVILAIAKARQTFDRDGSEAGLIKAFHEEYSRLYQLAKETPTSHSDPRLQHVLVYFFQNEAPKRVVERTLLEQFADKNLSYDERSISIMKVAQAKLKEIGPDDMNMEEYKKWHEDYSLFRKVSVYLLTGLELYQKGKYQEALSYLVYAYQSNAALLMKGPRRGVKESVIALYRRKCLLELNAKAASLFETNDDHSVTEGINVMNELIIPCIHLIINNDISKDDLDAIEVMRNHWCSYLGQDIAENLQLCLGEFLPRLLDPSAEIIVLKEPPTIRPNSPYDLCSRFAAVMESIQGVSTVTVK
Method in brief: as §1

Measured: log2 ratio of Biotin-Ahx-Ub-VS probe labelling

Cl.O=C(CCl)N1CCN(Cc2ccccc2)CC1
inactive: USP19 -0.21 | USP24 -0.611 | USP25 -0.226 | USP28 -0.511
